Measurements reported in PubChem BioAssay AID2284351 (EPA ToxCast).
Activity calls are given as the source filed them. The calls were made as follows: active = hit-call score of the fitted dose curve at least 0.9, where 1 is the maximum; inactive = score below 0.9.

target: Peroxisome proliferator-activated receptor gamma (Homo sapiens) (UniProt P37231); test: ATG_hPPARg_EcoTox2: Attagene TRANS-FACTORIAL EcoTox-2 HepG2 Assay for human Peroxisome Proliferator-activated Receptor gamma (PPARg)
Description: ATG_EcoTox2 is a cell-based, multiplexed assay created by modifying the existing Attagene TRANS-FACTORIAL system to include a panel of nuclear receptors from some or all the following species: human (Homo sapiens), african clawed frog (Xenopus laevis), rainbow trout (Oncorhynchus mykiss), japanese medaka (Oryzias latipes), and zebrafish (Danio rerio). The ECOTOX2-FACTORIAL format uses HepG2, a human liver cell line, with measurements taken at 24 hours after chemical dosing in a 24-well plate. ATG_hPPARg_EcoTox2 is one of 29 assay components calculated in the ATG_EcoTox2 assay. It is designed to make measurements of mRNA induction, a form of inducible reporter, as detected with fluorescence intensity signals by Reverse transcription polymerase chain reaction (RT-PCR) and Capillary electrophoresis technology.The assay endpoint ATG_hPPARg_EcoTox2 was analyzed in the positive analysis fitting direction relative to DMSO as the negative control and baseline of activity. Using a type of inducible reporter, measures of mRNA for gain-of-signal activity can be used to understand the reporter gene at the transcription factor-level as they relate to the gene PPARg. Furthermore, this assay endpoint can be referred to as a primary readout, because this assay has produced multiple assay endpoints where this one serves a reporter gene function. To generalize the intended target to other relatable targets, this assay endpoint is annotated to the nuclear receptor intended target family, where the subfamily is non-steroidal.
Human liver HepG2 cells are transiently transfected with multiple reporter transcription units (MRTUs) in 6-well plates using FuGene 6 reagent (Roche; 3 ml FuGene/1 mg DNA). The MRTU constructs are regulated by a cis-regulating element (promoter). Each RTU expresses a GAL4-UAS that regulates the transcription of a nearby target reporter gene sequence. A major difference between the CIS and TRANS system is that in CIS activities of endogenous TFs are measured, whereas the TRANS assay evaluates changes in activities of exogenous, chimeric NR-Gal4 proteins. […] At the end of 24 hour incubation, total RNA was isolated using TriZol reagent (Invitrogen). The isolated RNA is then reverse-transcribed using oligo(dT) primer and Mo-MLV reverse transcriptase (Invitrogen) with DNAse I (Ambion) treatment for 30 min. The one-tenth of the produced cDNA was amplified by PCR using Taq DNA polymerase (Invitrogen) and two reporter sequence-specific primers. […] The fragments were purified using Qiaquick PCR columns (Qiagen), analyzed on an ABI 3130xL genetic analyzer (Applied Biosystems) with peak positions identified by using a set of X-rhodamine (ROX)-labeled MapMarker1000 molecular weight standards (BioVentures). […]

Sequence of Peroxisome proliferator-activated receptor gamma (Homo sapiens) (P37231 whole entry, looked up): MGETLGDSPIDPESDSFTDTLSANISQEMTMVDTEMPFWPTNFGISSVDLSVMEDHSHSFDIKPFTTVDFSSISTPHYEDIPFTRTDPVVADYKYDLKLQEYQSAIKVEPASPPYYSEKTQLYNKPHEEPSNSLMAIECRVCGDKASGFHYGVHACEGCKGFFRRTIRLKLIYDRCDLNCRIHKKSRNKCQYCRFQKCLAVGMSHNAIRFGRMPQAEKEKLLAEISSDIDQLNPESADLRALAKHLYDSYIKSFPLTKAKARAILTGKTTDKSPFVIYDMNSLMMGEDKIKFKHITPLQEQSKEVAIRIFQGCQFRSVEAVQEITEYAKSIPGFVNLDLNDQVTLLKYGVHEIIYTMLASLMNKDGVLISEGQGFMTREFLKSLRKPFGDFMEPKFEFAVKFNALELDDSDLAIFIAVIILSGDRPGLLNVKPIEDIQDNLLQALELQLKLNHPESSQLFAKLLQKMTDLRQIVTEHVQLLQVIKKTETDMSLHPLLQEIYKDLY

SMILES | AC50
CCCCOCN(C(=O)CCl)c1c(CC)cccc1CC | 1.53 µM (active)
[Cl][Sn]([c]1ccccc1)([c]1ccccc1)[c]1ccccc1 | 0.0461 µM (active)
O=S(=O)(O)C(F)(F)C(F)(F)C(F)(F)C(F)(F)C(F)(F)C(F)(F)F | 42.7 µM (active)
O=P(Oc1ccccc1)(Oc1ccccc1)Oc1ccccc1 | 5.76 µM (active)
